# Compound activity deposited in PubChem by National Center for Advancing Translational Sciences (NCATS).
# GLS inhibitor: blocks human kidney-isoform glutaminase activity | GLS enzymatic activity, qHTS titration | actives 0.21% (n = 410,000) | Potency, µM (titrated, usually from 45.5 µM), for inactives: at the highest dose activity change, negative = inhibition, usual class: inhibitors; further: potency means the concentration at half of the fitted maximal effect; on the % scale 0 is the no-effect control and ±100 the full control effect
#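 hKGA; 45 mM KH2PO4 pH 8.2 + 0.02% Tween-20; cpd via pin tool; 1 mM Gln soln; GluOx/HRP/Amplex Red; RT 30 min; fluor. t0 & final.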
# hERG WT inh: blocks the wildtype human KCNH2 potassium channel; Q12809; U2OS, BacMam KCNH2, thallium flux FluxOr; hits give low values; activity change, % at 1.84 µM; actives 0.37% (n = 340,000);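 active means maximum activity change below -70%; inconclusive means maximum activity change between -70% and -50%; inactive means maximum activity change above -50%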; further: on the % scale 0 is the no-effect control and ±100 the full control effect
#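 U2OS cells transduced with wild-type KCNH2 virus are loaded with FluxOr dye for 45 min, and thallium flux is measured in kinetic reads before and after stimulation buffer. Rate constants are normalized to DMSO controls.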
# GLP-1R inv ag: acts as inverse agonist at human GLP-1 receptor. HEK293 GLP-1R CRE-luciferase, luminescence, 24 h; GLP-1R form is constitutively active. Potency, µM (titrated, usually from 38.3 µM), for the others: at the top dose activity change, negative = inhibition, actives largely listed as inhibitors. actives 1.6% (n = 410,000); further: potency means the concentration at half of the fitted maximal effect; on the % scale 0 is the no-effect control and ±100 the full control effect; nearly all actives have a fitted effect of over 55% in size
# Target sequence (P43220 whole entry, looked up): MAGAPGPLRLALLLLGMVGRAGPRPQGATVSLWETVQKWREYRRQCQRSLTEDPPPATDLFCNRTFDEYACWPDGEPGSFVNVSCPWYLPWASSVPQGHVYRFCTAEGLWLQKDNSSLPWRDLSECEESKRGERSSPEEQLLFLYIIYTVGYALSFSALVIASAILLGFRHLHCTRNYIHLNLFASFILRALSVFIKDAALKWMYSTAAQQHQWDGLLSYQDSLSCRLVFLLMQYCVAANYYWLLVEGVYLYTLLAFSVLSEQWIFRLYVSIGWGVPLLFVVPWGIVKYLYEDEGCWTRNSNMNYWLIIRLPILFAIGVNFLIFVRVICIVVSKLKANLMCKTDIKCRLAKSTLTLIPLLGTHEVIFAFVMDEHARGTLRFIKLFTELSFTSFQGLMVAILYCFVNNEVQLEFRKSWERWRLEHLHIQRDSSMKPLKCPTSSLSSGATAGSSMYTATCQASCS
#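 Stable HEK293 clone (constitutively active GLP-1R + cAMP-response luciferase); 200 cells/uL plated, 12 h pre-culture, compound 24 hr, 37 deg C/5% CO2; detection reagent 12 min RT; luminescence.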
# KCNH2 3.1 block: inhibitors of human KCNH2 3.1 potassium channel isoform | activity change, % (tested at about 1.8 µM) | AID 720553 | actives 0.95% (n = 340,000) | U2OS KCNH2 3.1, thallium flux FluxOr; hits give low values;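 active means maximum activity change below -70%; inconclusive means maximum activity change from -70% to -50%; inactive means maximum activity change above -50%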;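 further: thallium influx rate constant from kinetic fluorescence after stimulation buffer; on the % scale 0 is the no-effect control and ±100 the full control effect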
#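 Measured as rate of thallium-driven FluxOr signal in transduced U2OS cells carrying the 3.1 channel, read kinetically for 2 min upon stimulation; values are rate constants scaled to DMSO control wells.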
# GLP1R ag: agonists of human GLP-1 receptor | AID 624172 | Potency, µM (titrated, usually from 45.6 µM), for the others: at the top dose activation, hits mostly activators | actives 0.007% (n = 380,000) | HEK293 GLP-1R CRE-luciferase, luminescence, 4-6 h; cells express a hypersensitive GLP-1R form; further: potency means the concentration at half of the fitted maximal effect; % of control where 0% means no effect
# HEK293 tox: cytotoxicity in counter-screen for GLP-1R inverse agonists; HEK293 cAMP-luciferase reporter cells, luminescence, 24 h; Potency, µM (top dose mostly 38.3 µM), for the others: top-dose activity change, negative = inhibition, actives largely listed as inhibitors; actives 0.13% (n = 410,000);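 further: loss of luciferase light is scored as toxicity; potency means the concentration at half of the fitted maximal effect; on the % scale 0 is the no-effect control and ±100 the full control effect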
#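 A 23 nL compound transfer followed 12 hours of cell culture at 37 deg C; exposure then lasted 24 hr. Luciferase assay detection reagent was dispensed and plates read for luminescence after a 12 min room-temperature wait.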
# * = called active by the depositor; ? = inconclusive; nt = no result given. In the library only some 2.8% were active in any assay of this set; here they are far more common. Unless noted, the call rests on the fitted dose curve; in most records, active means well fitted curve in the direction sought with a large enough effect; inconclusive means small, poorly fitted or top-dose-only effect, or another doubt; inactive means no such curve, though single readings can be large; an effect the other way counts as inactive or inconclusive.
SMILES,GLS inhibitor,hERG WT inh,GLP-1R inv ag,KCNH2 3.1 block,GLP1R ag,HEK293 tox
CC(C)C[C@H](NC(=O)c1nc[nH]c1C(=O)N1CCN(c2ccccc2)CC1)C(=O)OCc1ccccc1,12%,-1,-13%,-78*,6%,15%
COc1cc(/C=N/NC(=O)C(=O)N2CCCCCC2)ccc1O,8.9µM*,3,13%,7,1%,9%
CSc1ccc(CN(C)C(=O)C(Cc2ccccc2)NC(=O)c2ccccc2)cc1 (configuration not stated),4%,-14,?,-15,-16%,?
Cc1ccc(C(=O)COC(=O)CNC(=O)CNC(=O)c2ccc(C)cc2)cc1,5%,-1,30%,-85*,-13%,-14%
Cc1ccc(C(=O)N/C(=C\c2ccc(-c3ccc(Cl)cc3)o2)C(=O)NCCCN(C)C)cc1,0%,-83*,?,?,21%,?
O=C(NCCCN1CCCCC1)c1cc(Sc2ccc(Cl)cc2)nc2ccccc12,-16%,nt,0%,nt,nt,-18%
FC(F)(F)c1cc(CCN2C(=S)NC[C@@H]2Cc2ccccc2)cc(C(F)(F)F)c1,-4%,3,7.9µM*,-10,4%,?
CCCSc1nc(C)cc(C)c1S(=O)(=O)c1ccccc1C,0%,-12,8.9µM*,-20,11%,85%
COC(=O)c1ccccc1NC(=O)NCc1ccc2c(c1)CCN2C(=O)c1ccccc1,6%,nt,14%,nt,nt,-15%
COCCCN1C(=O)C(CC(=O)NCc2cccc3ccccc23)CC(C(=O)N(C)C)=C1C (configuration not stated),0%,0,6%,1,-12%,10%
Cc1ccc(-c2csc3ncnc(NCCN4CCOCC4)c23)cc1,10%,9,?,14,4%,65%
O=C(NCc1ccc2c(c1)CCN2C(=O)c1ccc(F)cc1)c1ccco1,-10%,nt,-10%,nt,nt,2%
C[C@H]1CN=C(Nc2ccccc2)N1CCCC1CCCCC1,0%,25,-23%,7,-1%,-9%
COc1ccccc1C(=O)N(CCN(C)C)c1nc2cc(C)cc(C)c2s1,2%,20,11µM*,-9,8%,-17%
CCOc1ccccc1CN1CCN(C2CCN(c3ccccc3F)CC2)CC1CCO (configuration not stated),0%,14,11µM*,-12,2%,-4%
COc1cc2ncnc(NCCCN3CCOCC3)c2cc1OC,3%,10,22%,-79*,2%,8%
CCCN(CC1CC1)C(=S)NC(=O)c1ccccc1C,18%,-4,?,0,20%,-25%
CCOC(=O)c1c(N)sc(C(=O)Nc2ccc3c(c2)OCO3)c1C,3%,-8,5.6µM*,-12,-11%,?
Cc1nn(Cc2cccc(C(=O)NC3CCCCC3)c2)c(C)c1Cl,8%,6,10µM*,1,2%,14%
CN1CCN(S(=O)(=O)c2ccc(Cc3ccc(S(=O)(=O)N4CCN(C)CC4)cc3)cc2)CC1,1%,-8,5.6µM*,0,-9%,-1%
CN(C)S(=O)(=O)Nc1cccc(-c2cn3c(n2)SCC3)c1,-9%,32,-19%,-106*,2%,-13%
CC(C)(C)OC(=O)N1CCC(NC(=O)c2nc[nH]c2C(=O)N2CCc3ccccc3C2)CC1,0%,6,6%,0,-1%,12%
COc1ccc(Cl)cc1NC(=O)CN(C)C(=O)c1cc2c(F)cccc2s1,-9%,-9,?,-19,-4%,-23%
